Compound activity as filed in PubChem.
This is a sample that favours compounds with a hit; in the whole collection about 21% have one here.
Pf growth 48h = Primary qHTS for delayed death inhibitors of the malarial parasite plastid, 48 hour incubation | P. falciparum luciferase growth in erythrocytes, 48 h | Potency, µM (top dose mostly 28.7 µM), for the others: top-dose activity change, negative = inhibition, hits mostly inhibitors | hit rate 5.9% among 310,000 | AID 504832, 2011; active means well fitted inhibition curve with a large enough effect; inconclusive means small, poorly fitted or top-dose-only effect, or another doubt; inactive means no such curve, though single readings can be large or run the other way; further: potency means the concentration at half of the fitted maximal effect; on the % scale 0 is the no-effect control and ±100 the full control effect
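In quantitative HTS format, infected erythrocytes bearing luciferase-reporter parasites were treated for a single generation at 37 C. Luminescence after adding detection reagent served as the growth measure.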
Cycloheximide cs = Cycloheximide Counterscreen for Small Molecule Inhibitors of Shiga Toxin. cell reporter, cycloheximide protein synthesis inhibition counterscreen. max response, %. hit rate 12% among 300,000. AID 2314, 2010; in the data active means max response mostly above about 13%, no sharp cut-off; inactive means mostly below about 14%; further: read at 38.3 µM for the half of the compounds with a filed dose; 0% is about no effect
Pf growth 96h = Primary qHTS for delayed death inhibitors of the malarial parasite plastid, 96 hour incubation; hit rate 6.9% among 320,000; P. falciparum luciferase reporter growth, 96 h; Potency, µM (series often up to 28.7 µM), inactives show at the highest dose activity change, negative = inhibition, actives largely listed as inhibitors; active means well fitted inhibition curve with a large enough effect; inconclusive means small, poorly fitted or top-dose-only effect, or another doubt; inactive means no such curve, though single readings can be large or run the other way; further: potency means the concentration at half of the fitted maximal effect; on the % scale 0 is the no-effect control and ±100 the full control effect
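Readout is luminescence from an integrated firefly luciferase in P. falciparum. Red cells, 2% hematocrit and 0.05% parasitemia final, were cultured with compound through two parasite generations (96 hours) at 37 C, 5% CO2.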
SARS PLP yeast = qHTS of Yeast-based Assay for SARS-CoV PLP. S. cerevisiae expressing SARS-CoV PLpro, growth rescue. Potency, µM (doses to about 32.9 µM), inactives show at the highest dose activity, positive = growth rescue, most hits filed as activators. hit rate 0.19% among 330,000. AID 485353, 2010; further: potency means the concentration at half of the fitted maximal effect; 0% is about no effect; nearly all actives have a fitted effect of over 55% in size
NS1 function inh = qHTS Assay for Inhibitors of Influenza NS1 Protein Function; Potency, µM (top dose mostly 46.1 µM), inactives show at the top dose activity, positive = more growth; hit rate 0.4% among 270,000; further: potency means the concentration at half of the fitted maximal effect; actives are rising curves; nearly all actives have a fitted effect of over 50% in size
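Growth recovery, yeast-based: influenza A NS1 expressed in S. cerevisiae causes slow growth, and suppressors are detected by OD600. The parent strain without NS1 is used as positive control.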
Shiga toxin inh = A qHTS for Small Molecule Inhibitors of Shiga Toxin. Vero cells, Shiga toxin protein synthesis inhibition reporter. inhibition, % at 38.7 µM. hit rate 9.2% among 290,000. AID 2315, 2010; in the data active means inhibition mostly above about 28%, no sharp cut-off; inactive means mostly below about 43%; further: 0% is about no effect
The depositor's hits bear a star. Unless noted, the call rests on the fitted dose curve.

C/C(=N\N1CCN(c2ccccc2)CC1)c1ccncc1 was read as Pf growth 48h 20%, Cycloheximide cs 22*, Pf growth 96h 45%, SARS PLP yeast 0%, NS1 function inh -2% and Shiga toxin inh 46*.
For CC1CN(C(=O)CCC(=O)NCc2ccccc2)c2ccccc2S1 (stereo not given) the results were Pf growth 48h 4%, Cycloheximide cs -1, Pf growth 96h -10%, SARS PLP yeast -1%, NS1 function inh 16% and Shiga toxin inh 6.
COc1ccc(CCNCC(C)c2ccccc2)cc1 (stereo not given) was read as Pf growth 48h 18%, Cycloheximide cs -3, Pf growth 96h 18%, SARS PLP yeast 1%, NS1 function inh 1% and Shiga toxin inh -6.
`Cc1cccc(C)c1NC(=O)COC(=O)CCc1c[nH]c2ccccc12` gave Pf growth 48h 3.7µM*, Pf growth 96h 6.6µM* and SARS PLP yeast 6%.
For O=C(Nc1cccc(F)c1)c1c(F)c(F)c(F)c(F)c1F the results were Pf growth 48h 13µM*, Cycloheximide cs 4, SARS PLP yeast -21%, NS1 function inh -43% and Shiga toxin inh -11.
Screening COc1ccc(CNc2oc(COc3ccc(Cl)cc3)nc2C#N)cc1 returned Pf growth 48h -20%, Cycloheximide cs -3, SARS PLP yeast -17%, NS1 function inh -45% and Shiga toxin inh -2.
`O=C1[C@@H]2Cc3c([nH]c4ccccc34)[C@@H](c3ccccc3)N2C(=O)[C@@H]2Cc3c([nH]c4ccccc34)[C@@H](c3ccccc3)N12` gave Pf growth 48h inconclusive, Cycloheximide cs -6, Pf growth 96h 2.6µM*, SARS PLP yeast -7%, NS1 function inh inconclusive and Shiga toxin inh -18.
`CC(C)(C)c1ccc(-c2noc(C(=O)NN)n2)cc1` gave Pf growth 48h -8%, Cycloheximide cs 2, Pf growth 96h 2%, SARS PLP yeast 0%, NS1 function inh 3% and Shiga toxin inh 20.
For CSCC[C@H](NC(=O)[C@H](CC(C)C)NC(=O)[C@@H](Cc1cnc[nH]1)NC(=O)[C@H](Cc1ccccc1)NC(=O)[C@@H](Cc1ccccc1)NC(=O)[C@@H](N)Cc1ccc(O)cc1)C(N)=O the results were Cycloheximide cs -8 and Shiga toxin inh 6.
COC(=O)C1=C(C)N(Cc2ccccc2)C(=NCC(C)C)N[C@H]1c1cccc(C(F)(F)F)c1 was read as SARS PLP yeast 3%.
CCC/C=C/C=C/C(=O)OC1/C(=C/C(=O)OC)CC2CC(C(C)O)OC(=O)CC(O)CC3CC(OC(C)=O)C(C)(C)C(O)(CC4C/C(=C/C(=O)OC)CC(/C=C\C(C)(C)C1(O)O2)O4)O3 (stereo not given) was read as Pf growth 48h 3.8µM* and Pf growth 96h 1.5µM*.
Screening CCN(c1ccccc1)S(=O)(=O)c1ccc(OC)c(NC(=O)CN2C(=O)NC(C)(C)C2=O)c1 returned Pf growth 48h -13%, Pf growth 96h -28% and SARS PLP yeast 3%.
CC1CC(=O)c2cnc(NCc3ccco3)nc2C1 (stereo not given) was read as Pf growth 48h 19%, Cycloheximide cs 16*, Pf growth 96h inconclusive, SARS PLP yeast 5%, NS1 function inh -5% and Shiga toxin inh 53.
Screening CCN(CC)S(=O)(=O)c1ccc(C(=O)NCC2CCCCC2)cc1 returned Pf growth 48h -14%, Cycloheximide cs 19, Pf growth 96h inconclusive, SARS PLP yeast 1%, NS1 function inh -9% and Shiga toxin inh -7.
Screening Cc1oc(-c2cccs2)nc1CN1CC[C@@](O)(c2ccccc2)[C@H]2CCCC[C@@H]21 returned Pf growth 48h 0%, Cycloheximide cs -1, Pf growth 96h 3%, SARS PLP yeast 0%, NS1 function inh -1% and Shiga toxin inh -7.
For COc1ccc(N2CC(C(=O)Nc3ccc(S(=O)(=O)N4CCCCC4)cc3)CC2=O)cc1 (stereo not given) the results were Pf growth 48h inconclusive, Cycloheximide cs -4, Pf growth 96h -22%, SARS PLP yeast 2%, NS1 function inh 10% and Shiga toxin inh -7.
Screening O=C1/C(=C\c2ccc(O)c(O)c2)Oc2cc(O)ccc21 returned Cycloheximide cs 7 and Shiga toxin inh 19.
Cn1ccnc1SCC(=O)c1cccc(C(F)(F)F)c1 was read as Pf growth 48h 47%, Cycloheximide cs 26*, Pf growth 96h 2%, SARS PLP yeast -1%, NS1 function inh 1% and Shiga toxin inh 72*.
For C=CCn1cnc2c(NCc3ccccc3)ncnc21 the results were Pf growth 48h 28%, Cycloheximide cs 50*, SARS PLP yeast 5%, NS1 function inh 2% and Shiga toxin inh 91*.
Screening COC(=O)c1sc(N2CCN(c3ccc(Cl)cc3)CC2)nc1N returned Pf growth 48h -9%, Cycloheximide cs 10, Pf growth 96h -1%, SARS PLP yeast 3%, NS1 function inh -8% and Shiga toxin inh 23.
For N=C(N)Sc1nc(N2CCCCC2)nc(N2CCCCC2)n1 the results were Pf growth 48h 27%, Cycloheximide cs 0, Pf growth 96h 9%, SARS PLP yeast 0%, NS1 function inh 0% and Shiga toxin inh -6.
CN(CCO)c1ncnc2c1sc1nc(N3CCOCC3)c3c(c12)CCC3 was read as Pf growth 48h 67%, Cycloheximide cs -2, Pf growth 96h inconclusive, SARS PLP yeast 2%, NS1 function inh 2% and Shiga toxin inh -17.
Screening CCOC(=O)[C@H]1[C@H]2COc3ccc(Cl)cc3[C@@H]2N2C(=O)c3cc(Br)ccc3NC(=O)[C@@]12C returned Pf growth 48h inconclusive, Pf growth 96h inconclusive and SARS PLP yeast 1%.
`CC(Cc1ccccc1)NC(=O)NC(C)Cc1ccccc1` (stereo not given) gave Cycloheximide cs 29*, Pf growth 96h -8%, SARS PLP yeast -8%, NS1 function inh 7% and Shiga toxin inh 69*.
Screening Cc1ccccc1N1C(=O)C2CCCN2C1=S (stereo not given) returned Pf growth 48h inconclusive, Pf growth 96h inconclusive and SARS PLP yeast 3%.
For CCCCCCCCCCCCCC[N+](C)(C)C the results were Pf growth 48h 0.95µM* and Pf growth 96h 0.95µM*.
CC12CCC(=O)N1C(C(=O)NNC(=O)c1ccc(F)cc1)CS2 (stereo not given) was read as Pf growth 48h 16%, Pf growth 96h 42% and SARS PLP yeast -2%.
CC1Sc2ccc(S(=O)(=O)CCC(=O)NCc3ccccc3)cc2NC1=O (stereo not given) was read as Pf growth 48h -1%, Cycloheximide cs -9, Pf growth 96h inconclusive, SARS PLP yeast 4%, NS1 function inh 1% and Shiga toxin inh -5.
